In PubChem BioAssay AID1986 (Sanford-Burnham Center for Chemical Genomics, 2009):
The campaign covered roughly 290,000 compounds. About 890 (0.31%) were called active. The sample holds actives, similar compounds and a random draw of the others, so the mix is not that of the screen. Rule as the data show it: active = inhibition mostly above about 52% (no sharp cut-off); inactive = mostly below about 76%.

Assay: inhibitors of HIV fusion peptide binding, primary screen, biochemical, uHTS, fluorescence dequenching (AID 1986)
Details: cell-free peptide binding, 30 min, stronger effect = higher value
[1] = measured here: repeat confirmation average inhibition, at 18.6 µM

Row | Compound | inhibition (at 20 µM) | inhibition [1] [%]
1 | O=C(N/N=C/c1sc2ccccc2c1O)c1ccccc1 | 95% (active) | –
2 | CCCCNC(=O)Oc1cc(CCl)on1 | 0.1% (inactive) | –
3 | O=C(O)CCCNc1cc(N2CCN(C(=O)c3ccco3)CC2)c2noc3c2c1C(=O)c1ccccc1-3 | 70% (active) | –
4 | O=C(N/N=C/c1sc2ccccc2c1O)c1cccc2ccccc12 | 34.1% (inactive) | –
5 | CC(C)/C=C1\CC/C(=C\c2ccc(N(C)C)cc2)C1=O | 37.1% (inactive) | –
6 | Cc1cc(S(=O)(=O)N2CCN(c3ccccn3)CC2)c(C)cc1Cl | -0.6% (inactive) | –
7 | Cc1ccc(OCCNS(=O)(=O)c2cccs2)cc1 | -0.8% (inactive) | –
8 | O=C(O)CCc1cc(I)c(Oc2ccc(O)c(I)c2)c(I)c1 | 75.1% (active) | –
9 | O=C(Nc1ccc(Cl)cc1F)C1CCN(S(=O)(=O)c2cccnc2)CC1 | -1.9% (inactive) | –
10 | COc1ccc2c(CC(=O)Nc3ccc(N4CCOCC4)cc3)coc2c1 | -1.8% (inactive) | –
11 | COc1cc(NC(=O)C(C)Oc2ccccc2)ccc1NC(=O)COc1ccccc1 (stereo not drawn) | 1.7% (inactive) | –
12 | O=C(CN1CCN(c2ccccc2F)CC1)c1c[nH]c2ccc(F)cc12 | 4% (inactive) | –
13 | O=C(/C=C/c1ccc(OCCCF)cc1)NCc1ccc(Cl)c(Cl)c1 | 1.7% (inactive) | –
14 | CCOc1ccc(/C=c2\sc3nc(-c4ccco4)nn3c2=O)cc1OCC | 21.5% (inactive) | –
15 | CCOc1ccc2nc(NC(=O)CSc3ccccc3)sc2c1 | 2.6% (inactive) | –
16 | CCC1=NN2C(=N)/C(=C\c3cccn3-c3ccc(C)c(C)c3)C(=O)N=C2S1 | 35.7% (inactive) | –
17 | COC(=O)c1cc(C(=O)c2ccc(Cl)cc2)n2c(=O)/c(=C\N(C)C)sc12 | 97.1% (active) | 68.7
18 | Cc1ccc(CNCc2ccc3c(c2)OCO3)c(C)c1 | -1.9% (inactive) | –
19 | COc1ccc(NC(=O)CSc2nncc3ccccc23)cc1 | -1.5% (inactive) | –
20 | COc1ccc(C(=O)N/N=C(\C)c2ccc3c(c2)C2C=CCC2C(c2ccccc2)N3)cc1 (stereo not drawn) | 16.5% (inactive) | –

Row | Compound | inhibition (at 20 µM) | inhibition [1] [%]
21 | COc1cc(/C=C2/C(=O)ON=C2c2ccccc2)ccc1O | 10.6% (inactive) | –
22 | O=C(/C=C/c1ccccc1)Nc1cccnc1Cl | -1.1% (inactive) | –
23 | Cc1sc2nc3c(SC(C)C(=O)O)cc(C(=O)c4ccccc4O)cn3c(=O)c2c1C (stereo not drawn) | 20.4% (inactive) | –
24 | O=C(N/N=C/c1ccc([N+](=O)[O-])o1)c1cn(-c2ccccc2)nc1-c1ccccc1 | 65.8% (inactive) | -1.2
25 | COc1ccc(OC)c(C(=O)c2c(C)oc3cc([N+](=O)[O-])c(O)c([N+](=O)[O-])c23)c1 | -0.7% (inactive) | –
26 | CN(C)/N=C/c1c(O)ccc2ccccc12 | -5.1% (inactive) | –
27 | COc1cccc(-c2c(C(=O)N/N=C(\C)COc3ccccc3)nnn2-c2nonc2N)c1 | -1.6% (inactive) | –
28 | CCSC1=NSC2=NC(=O)/C(=C\c3coc4ccccc4c3=O)C(=N)N12 | 89.7% (active) | –
29 | CN(C)Cc1c(O)ccc2c1O/C(=C\C=C\c1ccccc1)C2=O | 77.7% (active) | 124
30 | COc1ccc(N=Cc2cc(Cc3ccccc3Cl)cc([N+](=O)[O-])c2O)cc1OC | 69.3% (inactive) | 19.7
31 | Cc1cc(NC(=S)N(Cc2ccc(Cl)cc2)Cc2ccc(C(=O)O)cc2)ccc1Cl | 53.2% (inactive) | 34.6
32 | Cn1cnnc1SCC(=O)N1CCc2ccccc21 | -0.4% (inactive) | –
33 | Cc1ccccc1C(=O)Nc1ccc(S(=O)(=O)Nc2onc(C)c2C)cc1 | 0.8% (inactive) | –
34 | CC(C)(C)C(=O)N=C1SC2CS(=O)(=O)CC2N1c1ccc2c(c1)OCO2 (stereo not drawn) | -0.3% (inactive) | –
35 | N#CC1=C(N)C(C#N)(C#N)C2(CCC3(CC2)OCCO3)C2CC3(CC=C12)OCCO3 (stereo not drawn) | 5.6% (inactive) | –
36 | CCN(CC)CC(O)CCCCCCCCC(=O)OC (stereo not drawn) | -0.6% (inactive) | –
37 | Cc1ccc(NC(=O)COC(=O)c2ccccc2-c2nc3ccccc3s2)c(C)c1 | 1.4% (inactive) | –
38 | Cc1c(N2C(=O)/C(=C/c3ccccc3)SC2=S)c(=O)n(-c2ccccc2)n1C | -4.2% (inactive) | –
39 | CCC1(CC)Cc2ccccc2C(=C(C#N)C#N)N1 | 0.7% (inactive) | –
40 | O=S(=O)(Nc1ccc(-c2csc(-c3ccccc3)n2)cc1)c1ccc(F)cc1 | 0% (inactive) | –

Row | Compound | inhibition (at 20 µM) | inhibition [1] [%]
41 | Oc1[nH]c2ccccc2c1N=Nc1ccc(F)cc1 | 150% (inactive) | –
42 | CCC(=O)Nc1cccc(NC(=O)c2cccc([N+](=O)[O-])c2C)c1 | 1.2% (inactive) | –
43 | Cc1ccc(NC2=NCC(=O)N2c2ccc3c(c2)OCCO3)c(C)c1 | 0.4% (inactive) | –
44 | CCN1C(=O)/C(=C\c2cn(-c3ccccc3)nc2-c2cccnc2)SC1=S | 3.5% (inactive) | –
45 | CCOc1cc(NC(=S)NCCCN2CCOCC2)c(OCC)cc1NC(=O)c1cccs1 | -2.2% (inactive) | –
46 | Oc1ccc2nnc3c(Br)cnn3c2c1 | 82.2% (active) | 59.6
47 | CC(C)(C)C(=O)Nc1cccc(-c2nc3ccccc3[nH]2)c1 | 1.3% (inactive) | –
48 | COC(=O)c1cc2ccccc2c(-c2c(OC)c(C(=O)OC)cc3ccccc23)c1OC | -0.9% (inactive) | –
49 | O=C(CN1C(=O)/C(=C\c2cccs2)SC1=S)Nc1cccc(C(=O)O)c1 | 32.4% (inactive) | –
50 | O=C(O)CS(=O)CC(=O)Nc1cccc(C(F)(F)F)c1 (stereo not drawn) | 0.3% (inactive) | –
51 | CC1C(=O)N2CCCc3cc(NS(C)(=O)=O)cc1c32 (stereo not drawn) | 2.3% (inactive) | –
52 | CCCN(CCC)Cc1cc2ccccc2c2c1COC2 | 1.9% (inactive) | –
53 | COc1ccccc1N1C(=O)c2cccc3c(N(C)CCO)ccc(c23)C1=O | 64% (active) | 61.6
54 | O=C(CN1CCC(Cc2ccccc2)CC1)N1CCc2ccccc2C1 | 0.8% (inactive) | –
55 | O=C(O)CC(C(=O)O)N1C(=O)/C(=C/C=C/c2ccco2)SC1=S (stereo not drawn) | 65.6% (inactive) | 23.1
56 | O=C1C(=Cc2cccn2-c2ccc(O)cc2)C(=O)c2ccccc21 | 63.1% (active) | 70.3
57 | CCN1C(=O)c2cccc3c(S(=O)(=O)Nc4ccncc4)ccc1c23 | 3.5% (inactive) | –
58 | O=C(O)CCCCCN1C(=O)/C(=C\c2ccc(-c3ccc(Cl)cc3)o2)SC1=S | 82.2% (active) | –
59 | CC(C)=C1C(=O)NN(c2ccc(F)c(Cl)c2)C1=O | 32.6% (inactive) | –
